From PubChem
PolyA inhibitor: blocks polyadenylation in yeast reporter cells. S. cerevisiae SKY197-pL101 polyadenylation reporter, beta-gal luminescence; efflux-impaired pdr1/pdr3 knockout yeast; score 100 = 6 SD above DMSO. activity score, % at 12 µM. 300,000 compounds, 0.02% hits. AID 1875;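 active = lowest replicate activity score at least 50, where 100 means six control SD above control mean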;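 note: yeast exposed to compound for 9 h at 30 °C; higher score means more reporter readthrough which indicates perturbed polyadenylation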
Calb FLC: C. albicans growth modulation with fluconazole | C. albicans CaCi-2 (fluconazole-resistant clinical isolate) + fluconazole, Alamar Blue growth, 48 h | AID 1979 | 300,000 compounds, 0.57% hits | growth inhibition, % (test concentration not listed);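 active = growth inhibition above about 58% in most replicates, limit read from the data, passing the limit was not always enough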;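 note: all wells also contain fluconazole at 8 µg/ml as a sub-toxic cotreatment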
Platelet DG rel: modulates dense granule release in human platelets; 300,000 compounds, 0.22% hits; human platelet-rich plasma, SFLLRN dense granule ATP release, luminescence; inhibition, %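 (compounds screened at 7.5 µM in platelet-rich plasma)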; AID 1663;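 active = mean replicate score, as percent of positive control, at or above 50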
SKKanGAS inh: inhibitors of SKKanGAS S. pyogenes growth in kanamycin (SK-promoter or general growth effect); BacTiter-Glo, 6 h; inhibition, % at 7.5 µM; 300,000 compounds, 1.3% hits; AID 1662;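 active = mean replicate score, as percent of positive control median, at least 50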;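 note: strain carries kanamycin resistance gene driven by streptokinase promoter and grows in 40 µg/ml kanamycin; loss of luminescence reflects streptokinase promoter inhibition or plain growth inhibition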
CR mimetic SO: yeast age-related superoxide inhibition as caloric restriction mimetic. S. cerevisiae aged cells, superoxide DHE fluorescence; stronger effect = lower value. superoxide response (% of plate mean), % at 10 µM. 330,000 compounds, 0.18% hits. AID 2690;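 active = superoxide response under a set limit, about three screen SD below normal, cut at about 65% in these data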;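 note: yeast aged for seven days with compound at 30 °C before DHE staining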
Superoxide pick: yeast aging superoxide inhibition, cherry pick confirmation | S. cerevisiae aging, superoxide DHE fluorescence; stronger effect = lower value | superoxide response (% of plate), % at 10 µM | 850 compounds, 1% hits | shares compounds with CR mimetic SO;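 active = superoxide signal below 65% of the plate average of sample wells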;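 note: cells aged with compound for 7 days at 30 degrees C before staining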
DHE fluor count: DHE fluorescence interference, counter-screen artifact. fluorescence response, % at 10 µM. S. cerevisiae BY4741, flow cytometry; stronger effect = lower value. shares compounds with CR mimetic SO. 850 tested, under 10 active;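 active = fluorescence response below 15%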;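 note: lower means stronger quenching of DHE signal or ROS scavenging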
Each line names hits and unclear results; the compound was inactive in the other large screens (follow-up assays come after a bar, where shown). Sampled rows, rich in hits. Any-hit rate of the full collection: about 2%.

Cc1cc(Cl)nc(N)n1	CR mimetic SO 51 | Superoxide pick inactive | DHE fluor count inactive
COc1ccc(OCC(=O)N2CCCC(N3CCN(c4ccccc4C)CC3)C2)cc1 (stereo not given)	none
CCC(=O)c1ccc(OCC(=O)N2CCN(CC(=O)Nc3ccccc3C(F)(F)F)CC2)cc1	none (no result: PolyA inhibitor, Calb FLC, Platelet DG rel, SKKanGAS inh)
CC(=O)O[C@H]1CCC2C3CC[C@H]4[C@@H](O)[C@H](O)CC[C@]4(C)C3CC[C@@]21C (stereo not given in full)	none (no result: PolyA inhibitor, Calb FLC, Platelet DG rel, SKKanGAS inh, CR mimetic SO) | Superoxide pick inactive | DHE fluor count inactive
C[C@]12CCC3C(CC[C@H]4C[C@H](O)CC[C@]34C)C1C[C@@H](CCCCl)[C@@H]2O (stereo not given in full)	CR mimetic SO 58 (no result: PolyA inhibitor, Calb FLC, Platelet DG rel, SKKanGAS inh) | Superoxide pick inactive | DHE fluor count inactive
COC(=O)C1=C(c2c(C)noc2C)C[C@@H]2CC[C@H]1N2C(=O)NC1CCCCC1	none (no result: PolyA inhibitor, Calb FLC, Platelet DG rel, SKKanGAS inh)
C[C@]1(O)CCC2C3CC[C@@H]4CC(=O)CC[C@]4(C)C3CC[C@@]21C (stereo not given in full)	CR mimetic SO 61 (no result: PolyA inhibitor, Calb FLC, Platelet DG rel, SKKanGAS inh) | Superoxide pick inactive | DHE fluor count inactive
Cc1ccc(-n2nc(C)c(C3C(C#N)=C(N)Oc4c3c(=O)oc3ccccc43)c2Cl)cc1 (stereo not given)	SKKanGAS inh 119 (no result: CR mimetic SO)
C[C@]12CCC3C(CC[C@H]4CC(=O)CC[C@]34C)C1CCC2=O (stereo not given in full)	none (no result: PolyA inhibitor, Calb FLC, Platelet DG rel, SKKanGAS inh)
CC(=O)O[C@@H]1CC[C@]2(C)C3CC[C@@]4(C)C(C[C@@H](O)[C@@H]4O)C3[C@@H](OC(C)=O)C[C@H]2C1 (stereo not given in full)	none (no result: PolyA inhibitor, Calb FLC, Platelet DG rel, SKKanGAS inh) | Superoxide pick inactive | DHE fluor count inactive
C=C1C(O)[C@@H]2O[C@]3(CC[C@H](/C=C/C(C)[C@@H]4CC(C)=CC5(O[C@H](C[C@@](C)(O)C(=O)O)CCC5O)O4)O3)CC[C@H]2O[C@@H]1C(O)CC(C)[C@H]1OC2(CCCCO2)CCC1C (stereo not given in full)	CR mimetic SO 47 (no result: PolyA inhibitor, Calb FLC, Platelet DG rel, SKKanGAS inh) | Superoxide pick 48 | DHE fluor count inactive
C=CCn1c(O)c(C(CC)=Nc2ccc(N(C)C)cc2)c(=O)[nH]c1=O	SKKanGAS inh 57
C[C@]12CCC3C(CC[C@H]4C[C@H](O)CC[C@]34C)C1CCC2=O (stereo not given in full)	CR mimetic SO 57 (no result: PolyA inhibitor, Calb FLC, Platelet DG rel, SKKanGAS inh) | Superoxide pick inactive | DHE fluor count inactive
CCC(=O)N1N=C(c2c(O)n(CCc3ccccc3)c(=O)[nH]c2=O)CC1c1ccc(OC)c(OC)c1 (stereo not given)	SKKanGAS inh 100
C=CCn1c(O)c(C(CC)=Nc2ccc3c(c2)CCC3)c(=O)[nH]c1=O	none
C[C@]12CC[C@@H](O)C[C@@H]1CC[C@@H]1[C@@H]2CC[C@]2(C)C(=O)CC[C@@H]12	none (no result: Calb FLC)
NCc1cc(=O)[nH]o1	none (no result: PolyA inhibitor, Calb FLC, Platelet DG rel, SKKanGAS inh)
Fc1cccc(F)c1CN1CCN(c2ccc(Cl)cc2)CC1	CR mimetic SO 38 | Superoxide pick inactive | DHE fluor count inactive
Cc1cccc(N2C(=O)NC(=O)/C(=C\c3cc(C)n(-c4sc5c(c4C#N)CCCC5)c3C)C2=O)c1C	CR mimetic SO 46
O=c1ccc2cc(O[C@@H]3O[C@@H](CO)[C@H](O)[C@@H](O)[C@@H]3O)c(O)cc2o1	none
C[C@]12CCC3C(CC[C@H]4C[C@@H](O)CC[C@]34C)C1C[C@H](Br)[C@@H]2O (stereo not given in full)	none (no result: PolyA inhibitor, Calb FLC, Platelet DG rel, SKKanGAS inh) | Superoxide pick inactive | DHE fluor count inactive
COP(=S)(OC)c1c(C)nn(CCC#N)c1NC(=O)c1ccc(Cl)cc1	none
OCC[n+]1c2ccccc2nc2ccc(N3CCOCC3)cc21	CR mimetic SO 43 | Superoxide pick inactive | DHE fluor count inactive
Fc1ccc(CN2CCN(c3ccc(Cl)cc3)CC2)cc1	none
CCCC1C(C#N)=C(N)Oc2c1c(=O)oc1ccccc21 (stereo not given)	none
O=[N+]([O-])c1ccc(C[n+]2c(-c3ccccc3)cc(-c3ccccc3)cc2-c2ccccc2)cc1	Calb FLC 107
COc1ccc(NC2=NCCCS2)cc1OC	none
COc1ccc(CCn2c(O)c(C=NCCN3CCCCC3)c(=O)[nH]c2=O)cc1OC	none
COC(=O)C1=C(c2cc3ccccc3o2)C[C@@H]2CC[C@H]1N2C(=O)N1CCC(O)CC1	none
O=C1NC(=O)C(=Cc2ccc(OCC(=O)N3CCOCC3)cc2)C(=O)N1	none
CC(=O)[C@H]1CCC2C3CC[C@H]4C[C@@H](O)CC[C@]4(C)C3CC[C@@]21C (stereo not given in full)	none (no result: PolyA inhibitor, Calb FLC, Platelet DG rel, SKKanGAS inh)
O=c1[nH]c(O)c(C=Nc2ccc(F)c(Cl)c2)c(=O)[nH]1	CR mimetic SO 60 | Superoxide pick inactive | DHE fluor count inactive
O=C1/C(=C/c2ccccc2)C[C@@]2(O)[C@H]3Cc4ccc(O)c5c4[C@@]2(CCN3CC2CC2)C1O5 (stereo not given in full)	none (no result: PolyA inhibitor, Calb FLC, Platelet DG rel, SKKanGAS inh)
CC1=C2[C@@H]3OC(=O)[C@H](C)C3CC[C@@]2(C)C=CC1=O (stereo not given in full)	none
CC1CCN(c2cc(Br)c([N+](=O)[O-])cc2F)CC1	none
C[C@]12CCC(=O)C[C@H]1CC[C@@H]1[C@@H]2CC[C@]2(C)C(=O)CC[C@@H]12	CR mimetic SO 60 (no result: PolyA inhibitor, Calb FLC, Platelet DG rel, SKKanGAS inh) | Superoxide pick inactive | DHE fluor count inactive
C[C@]12CCC3C(CC[C@H]4C[C@H](N)CC[C@]34C)C1CC[C@H]2O (stereo not given in full)	none | Superoxide pick inactive | DHE fluor count inactive
